Molecules are shown by their SMILES. Records with an inconclusive call do not appear. Entries that show only a call come without a potency. Activity calls are given as the source filed them. Unless noted, calls come from the whole dose curve; as a rule, active = well fitted curve in the direction sought with a large enough effect; inconclusive = small, poorly fitted or top-dose-only effect, or another doubt; inactive = no such curve, though single readings can be large; an effect the other way counts as inactive or inconclusive.

One assay in a line: NCATS anti-infectives library activity on HEK293 viability as a counter-qHTS vs the C. elegans viability qHTS (AID 1745854). Note: potency is the fitted concentration of half-maximal effect. Particulars: HEK293 viability counter-screen; series mostly up to 41.8 µM. The essentials: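 Cytotoxicity counter-screen to a worm viability qHTS: CellTiter-Glo luminescence read 10 min after reagent addition. Compounds (final up to 41.7 uM, a 1:5 dilution series) incubated 24 hr at 37C with 1,500 HEK293 cells per well; digitonin control.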
Background: qHTS replaces the single test concentration by a dilution series.
Consider `Cc1cc(N2CCN([C@@H]3CN[C@H](C(=O)N4CCSC4)C3)CC2)n(-c2ccccc2)n1`, for which the Potency entry was “inactive”.

Turning to `CC(C)c1cc(C(=O)N2CC[C@@H](NC(=O)C3CC3)C2)n[nH]1`, the Potency result was “inactive”.

For `CN[C@H](CC(C)C)C(=O)N[C@H]1C(=O)N[C@@H](CC(N)=O)C(=O)N[C@H]2C(=O)N[C@H]3C(=O)N[C@H](C(=O)N[C@H](C(=O)O)c4cc(O)cc(O)c4-c4cc3ccc4O)[C@H](O[C@H]3C[C@](C)(N)[C@@H](O)[C@H](C)O3)c3ccc(c(Cl)c3)Oc3cc2cc(c3O[C@@H]2O[C@H](CO)[C@@H](O)[C@H](O)[C@H]2O[C@H]2C[C@](C)(NCc3ccc(-c4ccc(Cl)cc4)cc3)[C@@H](O)[C@H](C)O2)Oc2ccc(cc2Cl)[C@H]1O`, the Potency entry is “inactive”.

For the compound `COC(=O)[C@@]1(c2ccc(C)cc2)C[C@H]1CN1CCC(O)(c2ccccc2)CC1`, the Potency result is “inactive”.

As to `Nc1ncnc2c([C@@H]3N[C@H](CO)[C@@H](O)[C@H]3O)c[nH]c12`, the Potency result was “inactive”.

Consider `CCN(CC)Cc1ccc(C(=O)N(CCc2ccccc2OC)[C@@H]2CCNC2)cc1`, for which the Potency entry is “inactive”.

For `C[C@@]1(O)[C@H](O)[C@@H](CO)O[C@H]1n1ccc(N)nc1=O`, the Potency result was “inactive”.

Regarding `Cc1cc(OCc2nnc(SC3CCCC3)n2-c2cccnc2)ccc1-c1ccc(S(C)(=O)=O)cc1`, the Potency is 11.2 µM (active).

On to `N#C[C@@H]1CCCN1C(=O)CNC12CC3CC(CC(O)(C3)C1)C2`, for which the Potency result is “inactive”.

Consider `Cc1ccc(NC(=O)C(=O)NC2CC(C)(C)NC(C)(C)C2)cc1`, for which the Potency result was “inactive”.

Regarding `CC(C)c1cc(C(=O)N2CC[C@H](NC(=O)C3CC3)C2)n[nH]1`, the Potency result was “inactive”.

Regarding `COc1ccc(C(=O)C2CCN(CC(=O)N(Cc3nc4c(c(=O)[nH]3)COCC4)CC3CC3)CC2)cc1`, the Potency result was “inactive”.

As for `CN1CCc2nc(C(=O)N[C@@H]3C[C@@H](C(=O)N(C)C)CC[C@@H]3NC(=O)C(=O)Nc3ccc(Cl)cn3)sc2C1`, the Potency entry was “inactive”.

On to `CCNCc1nc2c(N)nc3ccccc3c2n1CC(C)(C)O`, for which the Potency result was “inactive”.

For `O=C(N/N=C/c1ccc(O)c(O)c1)c1cc2ccccc2cc1O`, the Potency result is “inactive”.

For `[N-]=[N+]=N[C@]1(CO)O[C@@H](n2ccc(=O)[nH]c2=O)[C@@H](O)[C@@H]1O`, the Potency result is “inactive”.

On to `O=C(COc1cccc2c(=O)[nH]ccc12)c1ccccc1`, for which the Potency entry is “inactive”.

Regarding `C[C@H](NC(=O)CCc1nc2ccccc2c(=O)[nH]1)c1ccccc1`, the Potency result is “inactive”.

`CCO[C@@H]1OC(=O)C[C@@H]1NC(=O)[C@@H]1CCCN1C(=O)[C@@H](NC(=O)c1ccc(N)c(Cl)c1)C(C)(C)C`: the Potency entry is “inactive”.

Consider `CC(C)C[C@H](CC(=O)NO)C(=O)N[C@@H](Cc1ccc2ccccc2c1)C(=O)N[C@@H](C)C(=O)NCCN`, for which the Potency entry is “inactive”.

Regarding `O=C(/C=C/c1cccc(S(=O)(=O)Nc2ccccc2)c1)NO`, the Potency result is “inactive”.

In the case of `CS(=O)(=O)c1ccc(-c2nnc(/C=C/c3nnc(-c4ccc(C#N)cc4)o3)n2-c2ccccc2Cl)nc1`, the Potency result was “inactive”.

For `Cc1cc(C)cc(C(=O)NOCCCCCC(=O)NO)c1`, the Potency entry was “inactive”.

`COc1c2c(cc3c1-c1c(cc4c(c1OC)OCO4)CC(C)C(C)C3)OCO2` (stereo unspecified): the Potency result is “inactive”.

Regarding `CC(C)C(NC(=O)c1ccc2ccccc2n1)C(=O)NC(CC(=O)O)C(=O)COc1c(F)cccc1F` (stereo unspecified), the Potency entry was “inactive”.

Regarding `CCOCc1nc2c(N)nc3ccccc3c2n1CC(C)(C)O`, the Potency result is “inactive”.

The next assay can be described thus: NCATS anti-infectives library activity on the primary C. elegans qHTS viability assay (AID 1745855; calls by dose curve; note: potency is the fitted concentration of half-maximal effect). Particulars: C. elegans worm area imaging, day 7; series mostly up to 41.8 µM. The essentials: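 GFP read-out by 488 nm laser cytometry at day 0, 3 and 7, gated on object perimeter, area and peak intensity, scored viability of PE254-GFP-FLuc worms exposed to compound in S medium with bacterial capsules at 21 °C.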
Regarding `Cc1cc(C)c(Nc2ccnc(Nc3ccc(C#N)cc3)n2)c(C)c1`, the Potency was 5.15 µM (active).

For `COC(=O)[C@@]1(c2ccc(C)cc2)C[C@H]1CN1CCC(O)(c2ccccc2)CC1`, the Potency result is “inactive”.

As for `O=C(N/N=C/c1ccc(O)c(O)c1)c1cc2ccccc2cc1O`, the Potency is 20.5 µM (active).

On to `C[C@H](NC(=O)CCc1nc2ccccc2c(=O)[nH]1)c1ccccc1`, for which the Potency result was “inactive”.

A short description of another assay: Viability counterscreen for antagonist of constitutive androstane receptor (CAR) against the NCATS DSHEA and TCM libraries (AID 1794837).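 Note: compound exposure lasted 24 h before viability reading.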 Particulars: CAR reporter cell line viability counterscreen, qHTS; series mostly up to 22 µM. Put shortly: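 HepG2-CYP2B6-hCAR cells, 2,500/well, were exposed 24 hr at 37C to substances together with 48 uM CITCO (final). Viability was read as CellTiter-Fluor fluorescence (Ex/Em 405/540 nm) after 1 hr.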
(In general: The purpose of a counterscreen is to sort out artefacts and off-target activity.)
In the case of `CC(C)=CCC[C@](C)(O[C@@H]1O[C@H](CO[C@@H]2O[C@H](CO)[C@@H](O)[C@H](O)[C@H]2O)[C@@H](O)[C@H](O)[C@H]1O)C1CC[C@]2(C)[C@@H]1[C@H](O)CC1[C@@]3(C)CC[C@H](O[C@@H]4O[C@H](CO)[C@@H](O)[C@H](O)[C@H]4O[C@@H]4O[C@H](CO)[C@@H](O)[C@H](O)[C@H]4O)C(C)(C)[C@@H]3CC[C@]12C` (stereo partly specified), the result was inactive.

Consider `CC(C)=CCC[C@](C)(O)[C@H]1CC[C@]2(C)[C@@H]1[C@H](O)CC1[C@@]3(C)CC[C@H](O)C(C)(C)[C@@H]3[C@@H](O[C@@H]3O[C@H](CO)[C@@H](O)[C@H](O)[C@H]3O[C@@H]3O[C@H](CO)[C@@H](O)[C@H](O)[C@H]3O)C[C@]12C` (stereo partly specified), for which the result was inactive.

Take `C[C@@]12CC[C@@H]3[C@@](CC[C@H]4[C@@]3(C)CCC[C@@]4(C)C(=O)O)(CC1=O)C2`: the compound was classed as inactive.

On to `CC1CC[C@]2(C(=O)O)CC[C@]3(C(=O)O)C(=CCC4[C@@]5(C)CC[C@H](OC6OC(C)C(O)C(OC7OC(CO)C(O)C(O)C7O)C6O)C(C)(C)C5CC[C@]43C)C2C1C` (stereo partly specified), for which the call was inactive.

Turning to `OC[C@H]1O[C@@H](OC[C@H]2O[C@@H](OC/C=C/c3ccccc3)[C@H](O)[C@@H](O)[C@@H]2O)[C@@H](O)[C@@H]1O`, the compound was called inactive.

Consider `CC(C)=CCC(O)/C(C)=C/CO[C@@H]1O[C@H](CO)[C@@H](O)[C@H](O)[C@H]1O` (stereo partly specified), for which the compound was classed as inactive.

Source of the values: PubChem BioAssay (NCATS).
